Key:
Assay in all cases: DAPPL (digital affinity profiling via proximity ligation, sequencing); 10 mM Tris-HCl pH 7.5, 50 mM NaCl, 1 mM DTT, 4% glycerol, room temperature, 30 min; GST-TFs on glutathione beads, 16-mer random dsDNA library, 0.1% formaldehyde crosslink after washing; high values mean tight binding
Conditions in all cases: protein: recombinant; tags: N-terminal GST; dsDNA, one strand shown
[1] = molecular target: T1, FLI1 (Homo sapiens, UniProt Q01543 1-452)
T1 sequence: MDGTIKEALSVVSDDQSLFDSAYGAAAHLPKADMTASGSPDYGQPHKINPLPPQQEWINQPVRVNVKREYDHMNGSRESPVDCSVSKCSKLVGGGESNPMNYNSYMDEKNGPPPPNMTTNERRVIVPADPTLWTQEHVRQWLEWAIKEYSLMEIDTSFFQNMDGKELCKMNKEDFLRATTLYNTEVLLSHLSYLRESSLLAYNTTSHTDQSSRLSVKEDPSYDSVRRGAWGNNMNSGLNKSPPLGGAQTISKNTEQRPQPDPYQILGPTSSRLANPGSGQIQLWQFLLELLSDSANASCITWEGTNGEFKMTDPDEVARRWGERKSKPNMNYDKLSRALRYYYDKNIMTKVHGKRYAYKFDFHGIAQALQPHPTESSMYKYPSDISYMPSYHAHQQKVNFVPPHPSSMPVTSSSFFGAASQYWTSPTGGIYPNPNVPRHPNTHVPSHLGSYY
How it was run: (§1)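 Binding signal is given per hexamer as its read frequency for a factor divided by its frequency in the tag-only sample. GST-fused human transcription factors were expressed in yeast, captured on glutathione beads, barcoded with DNA and pooled with that sample, then incubated with 200 nmole of a 16-mer random double-stranded DNA library in Tris/NaCl/DTT/glycerol buffer for 30 min at room temperature. The pools were then washed, crosslinked, proximity-ligated, amplified by PCR and sequenced on an Illumina NextSeq500.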

[2] = molecular target: T2, ELK1 (Homo sapiens, UniProt P19419 1-428)
T2 sequence: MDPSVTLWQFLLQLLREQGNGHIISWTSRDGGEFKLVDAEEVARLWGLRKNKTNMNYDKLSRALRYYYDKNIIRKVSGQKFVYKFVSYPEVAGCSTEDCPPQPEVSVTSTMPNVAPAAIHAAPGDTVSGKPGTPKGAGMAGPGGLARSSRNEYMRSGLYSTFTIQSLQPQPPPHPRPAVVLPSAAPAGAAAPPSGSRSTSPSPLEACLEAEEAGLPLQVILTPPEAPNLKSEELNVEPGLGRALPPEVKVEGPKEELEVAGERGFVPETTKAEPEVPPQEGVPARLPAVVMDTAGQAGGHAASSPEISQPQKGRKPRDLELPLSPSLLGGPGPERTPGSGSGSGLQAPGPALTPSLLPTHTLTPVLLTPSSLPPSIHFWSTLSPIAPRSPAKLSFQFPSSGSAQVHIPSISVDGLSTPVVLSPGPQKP
How it was run: as §1

[3] = molecular target: T3, GABPA (Homo sapiens, UniProt Q06546 1-454)
T3 sequence: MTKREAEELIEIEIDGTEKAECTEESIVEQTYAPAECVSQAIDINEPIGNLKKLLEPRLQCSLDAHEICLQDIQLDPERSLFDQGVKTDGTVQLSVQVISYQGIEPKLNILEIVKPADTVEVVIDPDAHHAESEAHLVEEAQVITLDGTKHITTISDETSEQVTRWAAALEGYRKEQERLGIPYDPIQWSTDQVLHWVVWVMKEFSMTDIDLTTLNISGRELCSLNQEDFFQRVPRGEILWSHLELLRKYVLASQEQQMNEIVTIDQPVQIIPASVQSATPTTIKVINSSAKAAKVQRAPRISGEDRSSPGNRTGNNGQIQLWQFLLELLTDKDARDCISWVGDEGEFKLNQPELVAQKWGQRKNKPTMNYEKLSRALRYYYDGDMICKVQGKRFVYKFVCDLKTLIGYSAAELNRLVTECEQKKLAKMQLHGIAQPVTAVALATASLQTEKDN
How it was run: as §1

[4] = molecular target: T4, ERG (Homo sapiens, UniProt P11308 1-479)
T4 sequence: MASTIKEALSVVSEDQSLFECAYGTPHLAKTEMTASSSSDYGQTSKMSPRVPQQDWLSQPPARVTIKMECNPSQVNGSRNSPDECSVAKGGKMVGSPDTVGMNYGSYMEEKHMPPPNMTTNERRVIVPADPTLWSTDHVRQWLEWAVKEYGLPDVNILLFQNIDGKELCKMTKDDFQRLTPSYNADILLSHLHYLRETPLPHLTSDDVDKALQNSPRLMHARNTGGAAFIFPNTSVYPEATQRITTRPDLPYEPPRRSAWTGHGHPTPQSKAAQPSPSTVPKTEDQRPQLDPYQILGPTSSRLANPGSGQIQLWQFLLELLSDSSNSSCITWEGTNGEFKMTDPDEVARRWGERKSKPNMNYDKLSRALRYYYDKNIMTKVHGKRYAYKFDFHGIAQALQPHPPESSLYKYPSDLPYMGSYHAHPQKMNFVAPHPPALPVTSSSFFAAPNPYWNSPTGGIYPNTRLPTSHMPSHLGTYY
How it was run: as §1

[5] = molecular target: ELF1 (Homo sapiens, UniProt P32519 1-619)
How it was run: as §1

[6] = molecular target: T5, EHF (Homo sapiens, UniProt Q9NZC4 1-300)
T5 sequence: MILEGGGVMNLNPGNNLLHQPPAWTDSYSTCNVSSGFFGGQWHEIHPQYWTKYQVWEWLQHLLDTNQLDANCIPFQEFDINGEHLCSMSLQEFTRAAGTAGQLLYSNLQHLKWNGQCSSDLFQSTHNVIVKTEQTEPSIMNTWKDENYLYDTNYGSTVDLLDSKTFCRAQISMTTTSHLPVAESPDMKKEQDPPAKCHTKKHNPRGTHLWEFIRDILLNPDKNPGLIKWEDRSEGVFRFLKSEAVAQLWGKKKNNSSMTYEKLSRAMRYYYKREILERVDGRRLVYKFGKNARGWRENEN
How it was run: as §1

[7] = molecular target: SPI1 (Homo sapiens, UniProt P17947 1-270)
How it was run: as §1

[8] = molecular target: SPIB (Homo sapiens, UniProt Q01892 1-262)
How it was run: as §1

[9] = molecular target: T6, ELK3 (Homo sapiens, UniProt P41970 1-407)
T6 sequence: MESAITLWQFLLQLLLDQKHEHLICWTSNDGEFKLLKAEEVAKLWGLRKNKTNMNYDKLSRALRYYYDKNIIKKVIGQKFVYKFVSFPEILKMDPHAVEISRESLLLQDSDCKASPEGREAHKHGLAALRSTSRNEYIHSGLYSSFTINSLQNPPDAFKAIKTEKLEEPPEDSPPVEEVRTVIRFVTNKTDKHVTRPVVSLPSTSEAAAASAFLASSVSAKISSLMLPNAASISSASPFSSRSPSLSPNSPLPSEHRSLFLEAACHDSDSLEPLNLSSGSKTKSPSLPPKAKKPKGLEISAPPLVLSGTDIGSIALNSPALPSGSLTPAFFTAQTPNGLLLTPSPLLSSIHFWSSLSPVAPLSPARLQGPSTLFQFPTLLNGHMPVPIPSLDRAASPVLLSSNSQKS
How it was run: as §1

ELF1, sequence (P32519 whole entry): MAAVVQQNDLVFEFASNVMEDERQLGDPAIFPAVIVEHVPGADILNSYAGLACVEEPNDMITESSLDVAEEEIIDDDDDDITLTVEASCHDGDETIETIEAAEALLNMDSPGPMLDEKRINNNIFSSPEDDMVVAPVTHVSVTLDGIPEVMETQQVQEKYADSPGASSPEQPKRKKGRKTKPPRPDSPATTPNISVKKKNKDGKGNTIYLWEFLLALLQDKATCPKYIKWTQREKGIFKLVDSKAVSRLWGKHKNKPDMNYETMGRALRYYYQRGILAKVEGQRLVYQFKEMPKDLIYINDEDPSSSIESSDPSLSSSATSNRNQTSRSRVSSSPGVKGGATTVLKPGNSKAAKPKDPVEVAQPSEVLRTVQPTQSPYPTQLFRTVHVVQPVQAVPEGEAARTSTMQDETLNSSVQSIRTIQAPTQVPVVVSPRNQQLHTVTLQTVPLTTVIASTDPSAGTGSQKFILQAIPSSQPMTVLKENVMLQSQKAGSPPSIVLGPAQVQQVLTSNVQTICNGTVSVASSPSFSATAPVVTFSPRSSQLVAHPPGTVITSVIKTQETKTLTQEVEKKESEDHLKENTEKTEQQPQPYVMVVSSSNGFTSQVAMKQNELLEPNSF
SPIB, sequence (Q01892 whole entry): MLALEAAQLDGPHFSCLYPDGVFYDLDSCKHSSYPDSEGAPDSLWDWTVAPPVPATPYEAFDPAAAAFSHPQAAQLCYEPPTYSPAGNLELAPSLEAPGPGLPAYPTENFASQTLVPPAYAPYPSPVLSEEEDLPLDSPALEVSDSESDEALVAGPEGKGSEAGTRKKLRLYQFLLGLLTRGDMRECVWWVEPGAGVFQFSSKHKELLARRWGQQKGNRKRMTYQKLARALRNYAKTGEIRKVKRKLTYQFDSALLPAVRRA

Question: For CCCTTA, which binding signal [1] is on record?
Answer: Its binding signal is 1.29 fold enrichment (6-mer frequency, TF over GST control).

Question: What about the binding signal [2] of the same sequence?
Answer: The binding signal was 1.24 fold enrichment (6-mer frequency, TF over GST control).

Question: And the binding signal [3]?
Answer: Its binding signal is 1.24 fold enrichment (6-mer frequency, TF over GST control).

Question: What about the binding signal [4] of the same sequence?
Answer: Its binding signal is 1.28 fold enrichment (6-mer frequency, TF over GST control).

Question: What about the binding signal [5] of the same sequence?
Answer: Its binding signal is 1.3 fold enrichment (6-mer frequency, TF over GST control).

Question: And the binding signal [6]?
Answer: Its binding signal is 1.32 fold enrichment (6-mer frequency, TF over GST control).

Question: And the binding signal [7]?
Answer: The binding signal was 1.31 fold enrichment (6-mer frequency, TF over GST control).

Question: And the binding signal [8]?
Answer: Its binding signal is 1.35 fold enrichment (6-mer frequency, TF over GST control).

Question: What about the binding signal [9] of the same sequence?
Answer: Its binding signal is 1.25 fold enrichment (6-mer frequency, TF over GST control).

— article PMC7862700, “An all-to-all approach to the identification of sequence-specific readers for epigenetic DNA modifications on cytosine”
